Fluorescence ratio data for 41 molecules are collected here from PubChem BioAssay AID576 (NMMLSC, 2007).

SMILES strings stand for the structures. Screen size: about 24,000 compounds; about 150 (0.62%) were called active.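 The calls were made as follows: active = fluorescence ratio above 2.44, which is 1 plus 3 SD of all ratios; inconclusive = signal too bright to measure linearly, ratio around 10 or more; inactive = fluorescence ratio below 2.44.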 The full list was thinned out, with actives kept by preference.

The test in a line: compound autofluorescence on Jurkat cells, primary screen, artefact control for VLA-4 allosteric ligand project, cell-based, flow cytometry (AID 576).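 Also: green fluorescence of cells measured with 488 nm excitation and 530 nm emission; tested at 10 µM compound in the well.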 The settings on record: hits give high values, 1 = vehicle-only cell background.
Consider `O=C(CN1CCN(CC(=O)Nc2ccc3c(c2)OCO3)CC1)Nc1ccc(F)cc1`, for which the fluorescence ratio is 0.97 (inactive).
On to `Cn1c(=O)n(C)c2cc(CNc3ccc(N4CCOCC4)c(C(=O)O)c3)ccc21`, for which the fluorescence ratio was 0.99 (inactive).
As to `CCOC(=O)c1c(NC(=O)c2cccs2)sc(C)c1C`, the fluorescence ratio was 1.07 (inactive).
On to `O=C(NCCN1C(=O)C2C3C=CC(C3)C2C1=O)Nc1ccccn1` (stereo unspecified), for which the fluorescence ratio was 0.86 (inactive).
Under `CCOC(=O)N1CCC(NC(=O)CCc2cn(C)c3ccccc23)CC1` stands 0.96 (inactive); under `COC(=O)C1=C(C)Nc2ncnn2C1c1ccco1` (stereo unspecified), 1.02 (inactive).
Under `CC(=O)Nc1nonc1-c1nc2ccccc2n1Cc1ccccn1` stands 1.24 (inactive).
For `CCOc1ccc(Cn2nnc(C(=O)NCc3ccccc3)c2N)cc1`, the fluorescence ratio is 1.02 (inactive).
The same measure for `CS(=O)(=O)c1ccc2nc(NC(=O)C3C4C=CC(C4)C3C(=O)O)sc2c1` (stereo unspecified): 1.05 (inactive); for `CC(Sc1sc(=S)sc1SC(C)C(=O)O)C(=O)O` (stereo unspecified): 0.93 (inactive).
The same measure for `Cc1cc(NS(=O)(=O)c2ccccc2)no1`: 0.95 (inactive).
Under `CC(=O)N(CC1CCCO1)C1(C(=O)NC2CCCC2)CCCCC1` (stereo unspecified) stands 0.95 (inactive); under `CCN1CCN(c2ncnc3c2oc2nc(C)c4c(c23)CC(C)(C)OC4)CC1`, 0.92 (inactive); under `CCC(=O)N1c2ccc(S(=O)(=O)CCC(=O)N3CCN(c4ccccc4)CC3)cc2CC1C` (stereo unspecified), 1.09 (inactive).
For `Cc1cccn2c(=O)c3cc(C(=O)N4COCC4(C)C)n(C)c3nc12`, the fluorescence ratio is 1.08 (inactive).
Under `CC(c1cccnc1)N(CCN(C)C)C(=O)Nc1ccc(Cl)c(Cl)c1` (stereo unspecified) stands 1.09 (inactive).
As to `CCOC(=O)c1cnc(-n2nc(C)cc2C)nc1Nc1cccc(C(C)=O)c1`, the fluorescence ratio was 1.06 (inactive).
As for `Cn1cccc1C1(C(F)(F)F)NCCNC1=O` (stereo unspecified), the fluorescence ratio was 1.07 (inactive).
The same measure for `O=C(CN1C(=O)C2C3C=CC(C3)C2C1=O)NCCc1ccccc1Cl` (stereo unspecified): 1.19 (inactive); for `CC(=O)c1c(C)[nH]c(C(=O)NCCCN2CCCC2)c1C`: 0.97 (inactive).
The same measure for `CC(=O)Nc1ccc(NS(=O)(=O)c2cc(C)sc2C)cc1`: 2.14 (inactive); for `Cc1ccc(S(=O)(=O)NCc2cn3ccsc3n2)c(C)c1`: 1.07 (inactive).
The same measure for `O=C(CN1CCN(c2ccccc2F)CC1)c1ccc2c(c1)OCO2`: 1.02 (inactive); for `CCCNC(=O)C1CC(=O)N(c2ccc(OCC(=O)Nc3cccc(C)c3C)cc2)C1` (stereo unspecified): 1.03 (inactive).
As to `CC(C)(C)NC(=O)Cn1nnc(-c2ccccc2Cl)n1`, the fluorescence ratio is 3.61 (active).
Regarding `CCOC(=O)c1ccc(CS(=O)c2ccc(Cl)cc2)o1` (stereo unspecified), the fluorescence ratio was 1.08 (inactive).
Consider `O=C(O)C1CCN(S(=O)(=O)N2CCOCC2)CC1`, for which the fluorescence ratio was 1 (inactive).
Take `CC(=O)c1c(C)c[nH]c1C`: the fluorescence ratio is 1.09 (inactive).
The same measure for `COC(=O)Cn1cc(C(=O)c2cccs2)c2ccccc21`: 0.93 (inactive); for `Cc1ccc2cccc(O)c2[n+]1[O-]`: 1.03 (inactive).
For `O=c1[nH][nH]c(=O)c2cc(N3CCCC3)ccc12`, the fluorescence ratio is 1.01 (inactive).
Take `CCOC(=O)N1CCN(CC(=O)c2ccc3c(c2)CCN3)CC1`: the fluorescence ratio was 0.99 (inactive).
On to `COCCNC(=O)c1snc2ccc(Cl)cc12`, for which the fluorescence ratio was 1 (inactive).
As to `CN1CCCc2cc(C#N)c(=O)[nH]c21`, the fluorescence ratio is 1 (inactive).
Consider `COc1ccc(CCNS(=O)(=O)c2ccc(C(=O)NCc3ccco3)cc2)cc1OC`, for which the fluorescence ratio was 1.03 (inactive).
Regarding `Cc1ccc(C)c(NS(=O)(=O)c2cc(Br)cnc2N)c1`, the fluorescence ratio was 1.02 (inactive).
As to `Cc1ccc(-n2nc3c(c2NC(=O)c2ccc4c(c2)OCO4)CSC3)c(C)c1`, the fluorescence ratio was 0.97 (inactive).
In the case of `O=C(NCc1ccco1)c1cccn2c(=O)c3cc(Br)ccc3nc12`, the fluorescence ratio is 1 (inactive).
The same measure for `CCOC(=O)N1CCN(C(=O)c2cn(C)c3ccc(S(=O)(=O)N4CCCC4)cc3c2=O)CC1`: 1.07 (inactive); for `CCN1CCCC1CNC(=O)Cn1cnc2ccc(S(=O)(=O)N3CCC(C)CC3)cc2c1=O` (stereo unspecified): 1.05 (inactive); for `COc1ccc(-c2nc(CS(=O)CC(=O)NCc3cccnc3)c(C)o2)cc1OC` (stereo unspecified): 0.78 (inactive).
